# PubChem BioAssay AID1159580 (chemical genetic matrix, 2015)
# In all, about 5,500 compounds went through this assay and about 2,000 (36%) were called active. Not shown: some 18% with an inconclusive outcome. The list shows a part of the results. A number with no mark means an inactive call. No stated cut-off is given here; in the data, active means normalized growth mostly below about 0.91 (no sharp cut-off); inconclusive means no clear call, values can overlap the other calls; inactive means mostly above about 0.92.
# Test: chemical genetic growth profiling, strain panel (AID 1159580);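 further: tested at 20 µM; growth read once vehicle control cultures reached saturation at 30 °C; 1 = growth at the plate median or of vehicle wells; lower values mean less growth of the strain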
# Conditions: growth OD
# [1] = S. cerevisiae deletion strains, locus YHR030C, strain SLT2, active compounds read low
# [2] = S. cerevisiae deletion strains, locus YJL095W, strain BCK1, active compounds read low
# [3] = S. cerevisiae deletion strains, locus YAL013W, strain DEP1, active compounds read low
# [4] = S. cerevisiae deletion strains, locus YBR229C, strain ROT2, active compounds read low
# [5] = S. cerevisiae deletion strains, locus YDL101C, strain DUN1, active compounds read low
# [6] = S. cerevisiae deletion strains, locus YDR150W, strain NUM1, active compounds read low
# [7] = S. cerevisiae deletion strains, locus YEL061C, strain CIN8, active compounds read low
# [8] = S. cerevisiae deletion strains, locus YGR078C, strain PAC10, active compounds read low
# [9] = S. cerevisiae deletion strains, locus YJR043C, strain POL32, active compounds read low
# [10] = S. cerevisiae deletion strains, locus YJR075W, strain HOC1, active compounds read low
# [11] = S. cerevisiae deletion strains, locus YLR039C, strain RIC1, active compounds read low
# [12] = S. cerevisiae deletion strains, locus YLR262C, strain YPT6, active compounds read low
# [13] = S. cerevisiae deletion strains, locus YMR263W, strain SAP30, active compounds read low
# [14] = S. cerevisiae deletion strains, locus YNL322C, strain KRE1, active compounds read low
# [15] = S. cerevisiae deletion strains, locus YPL241C, strain CIN2, active compounds read low
smiles,measurement,setting,value
CC[N+](CC)(CC(=O)Nc1c(C)cccc1C)Cc1ccccc1,normalized growth,[1],0.962
same,normalized growth,"S. cerevisiae deletion strains, locus YHR079C, strain IRE1, active compounds read low",0.878
same,normalized growth,[2],0.916
same,normalized growth,"S. cerevisiae deletion strains, locus YJR066W, strain TOR1, active compounds read low",0.897
same,normalized growth,"S. cerevisiae deletion strains, locus YLR113W, strain HOG1, active compounds read low",0.814 (active)
same,normalized growth,"S. cerevisiae deletion strains, locus YNL183C, strain NPR1, active compounds read low",0.851
same,normalized growth,"S. cerevisiae deletion strains, locus YOR231W, strain MKK1, active compounds read low",0.899
same,normalized growth,"S. cerevisiae deletion strains, locus YPL256C, strain CLN2, active compounds read low",0.868
CN1C2CCC1CC(=NO)C2,normalized growth,[3],0.993
same,normalized growth,[4],0.982
same,normalized growth,[5],1.02
same,normalized growth,[6],0.991
same,normalized growth,[7],0.997
same,normalized growth,[8],1
same,normalized growth,[1],1.07
same,normalized growth,"S. cerevisiae deletion strains, locus YHR087W, strain rtc3, active compounds read low",0.993
same,normalized growth,"S. cerevisiae deletion strains, locus YJL187C, strain SWE1, active compounds read low",0.989
same,normalized growth,[9],0.986
same,normalized growth,[10],0.984
same,normalized growth,"S. cerevisiae deletion strains, locus YKL190W, strain CNB1, active compounds read low",0.994
same,normalized growth,[11],0.998
same,normalized growth,"S. cerevisiae deletion strains, locus YLR058C, strain SHM2 (second series), active compounds read low",0.983
same,normalized growth,"S. cerevisiae deletion strains, locus YLR085C, strain ARP6, active compounds read low",1.02
same,normalized growth,[12],0.997
same,normalized growth,"S. cerevisiae deletion strains, locus YML094W, strain GIM5, active compounds read low",1.01
same,normalized growth,"S. cerevisiae deletion strains, locus YMR219W, strain ESC1, active compounds read low",1.01
same,normalized growth,[13],0.986
same,normalized growth,"S. cerevisiae deletion strains, locus YNL153C, strain GIM3, active compounds read low",1.03
same,normalized growth,"S. cerevisiae deletion strains, locus YNL298W, strain CLA4 (second series), active compounds read low",1.03
same,normalized growth,[14],1
same,normalized growth,"S. cerevisiae deletion strains, locus YNR030W, strain Alg12, active compounds read low",0.986
same,normalized growth,"S. cerevisiae deletion strains, locus YPL055C, strain LGE1, active compounds read low",0.984
same,normalized growth,[15],0.975
same,normalized growth,"S. cerevisiae deletion strains, locus YPR135W, strain CTF4, active compounds read low",1.03
CO[C@@]1(NC(=O)CSCC#N)C(=O)N2C(C(=O)O)=C(CSc3nnnn3C)CS[C@@H]21,normalized growth,"S. cerevisiae deletion strains, locus YAL040C, strain CLN3, active compounds read low",1.01
same,normalized growth,"S. cerevisiae deletion strains, locus YER002W, strain NOP16, active compounds read low",0.986
same,normalized growth,[8],1
same,normalized growth,[10],1
same,normalized growth,"S. cerevisiae deletion strains, locus YNL175C, strain NOP13, active compounds read low",0.995
same,normalized growth,"S. cerevisiae deletion strains, locus YNL197C, strain WHI3, active compounds read low",1
same,normalized growth,"S. cerevisiae deletion strains, locus YNL224C, strain SQS1, active compounds read low",1
same,normalized growth,"S. cerevisiae deletion strains, locus YOR083W, strain WHI5 (second series), active compounds read low",1
same,normalized growth,[15],1
CCCc1occc(=O)c1/C=C/O,normalized growth,[3],0.98
same,normalized growth,"S. cerevisiae deletion strains, locus YBR021W, strain FUR4, active compounds read low",0.999
same,normalized growth,[4],0.987
same,normalized growth,"S. cerevisiae deletion strains, locus YCL029C, strain bik1, active compounds read low",0.97
same,normalized growth,"S. cerevisiae deletion strains, locus YDL035C, strain GPR1, active compounds read low",0.981
same,normalized growth,"S. cerevisiae deletion strains, locus YDL074C, strain BRE1, active compounds read low",1.01
same,normalized growth,[5],0.982
same,normalized growth,"S. cerevisiae deletion strains, locus YDL134C, strain PPH21, active compounds read low",0.939
same,normalized growth,"S. cerevisiae deletion strains, locus YDL185W, strain tfp1, active compounds read low",0.97
same,normalized growth,"S. cerevisiae deletion strains, locus YDL192W, strain arf1, active compounds read low",0.923
same,normalized growth,"S. cerevisiae deletion strains, locus YDR101C, strain arx1, active compounds read low",0.943
same,normalized growth,[6],0.983
same,normalized growth,"S. cerevisiae deletion strains, locus YDR162C, strain NBP2, active compounds read low",0.927
same,normalized growth,"S. cerevisiae deletion strains, locus YDR318W, strain mcm21, active compounds read low",0.942
same,normalized growth,"S. cerevisiae deletion strains, locus YDR388W, active compounds read low",0.964
same,normalized growth,"S. cerevisiae deletion strains, locus YDR502C, strain sam2, active compounds read low",0.913 (active)
same,normalized growth,[7],0.98
same,normalized growth,"S. cerevisiae deletion strains, locus YER110C, active compounds read low",0.963
same,normalized growth,"S. cerevisiae deletion strains, locus YER155C, strain BEM2, active compounds read low",0.967
same,normalized growth,"S. cerevisiae deletion strains, locus YER167W, strain BCK2, active compounds read low",0.936
same,normalized growth,"S. cerevisiae deletion strains, locus YGL078C, strain dbp3, active compounds read low",1
same,normalized growth,"S. cerevisiae deletion strains, locus YGL086W, strain mad1, active compounds read low",0.979
same,normalized growth,"S. cerevisiae deletion strains, locus YGL248W, strain PDE1, active compounds read low",0.949
same,normalized growth,[8],0.964
same,normalized growth,"S. cerevisiae deletion strains, locus YGR135W, strain pre9, active compounds read low",0.948
same,normalized growth,"S. cerevisiae deletion strains, locus YGR252W, strain gcn5, active compounds read low",0.925
same,normalized growth,[1],0.986
same,normalized growth,"S. cerevisiae deletion strains, locus YHR079C, strain IRE1 (second series), active compounds read low",0.959
same,normalized growth,"S. cerevisiae deletion strains, locus YHR094C, strain hxt1, active compounds read low",0.957
same,normalized growth,"S. cerevisiae deletion strains, locus YHR129C, strain ARP1, active compounds read low",0.974
same,normalized growth,"S. cerevisiae deletion strains, locus YHR200W, strain rpn10, active compounds read low",0.95
same,normalized growth,"S. cerevisiae deletion strains, locus YIL066C, strain RNR3, active compounds read low",0.97
same,normalized growth,"S. cerevisiae deletion strains, locus YIL073C, strain SPO22, active compounds read low",0.992
same,normalized growth,"S. cerevisiae deletion strains, locus YIL125W, strain kgd1, active compounds read low",0.964
same,normalized growth,"S. cerevisiae deletion strains, locus YIR030C, strain dcg1, active compounds read low",0.955
same,normalized growth,[2],0.909
same,normalized growth,"S. cerevisiae deletion strains, locus YJL134W, strain LCB3, active compounds read low",0.984
same,normalized growth,"S. cerevisiae deletion strains, locus YJL168C, strain set2, active compounds read low",0.987
same,normalized growth,"S. cerevisiae deletion strains, locus YJL187C, strain SWE1 (second series), active compounds read low",0.963
same,normalized growth,[9],0.943
same,normalized growth,[10],0.945
same,normalized growth,"S. cerevisiae deletion strains, locus YKL009W, strain mrt4, active compounds read low",1.02
same,normalized growth,"S. cerevisiae deletion strains, locus YKL068W, active compounds read low",0.972
same,normalized growth,"S. cerevisiae deletion strains, locus YKL085W, strain MDH1 (second series), active compounds read low",0.96
same,normalized growth,"S. cerevisiae deletion strains, locus YKL085W, strain MDH1, active compounds read low",0.96
same,normalized growth,"S. cerevisiae deletion strains, locus YKR001C, strain vps1, active compounds read low",0.85 (active)
same,normalized growth,[11],0.929
same,normalized growth,"S. cerevisiae deletion strains, locus YLR058C, strain SHM2, active compounds read low",0.973
same,normalized growth,"S. cerevisiae deletion strains, locus YLR102C, strain apc9, active compounds read low",0.966
same,normalized growth,[12],0.922
same,normalized growth,"S. cerevisiae deletion strains, locus YLR268W, strain sec22, active compounds read low",0.98
same,normalized growth,"S. cerevisiae deletion strains, locus YLR330W, strain CHS5, active compounds read low",0.969
same,normalized growth,"S. cerevisiae deletion strains, locus YLR342W, strain FKS1 (second series), active compounds read low",0.982
same,normalized growth,"S. cerevisiae deletion strains, locus YLR371W, strain rom2, active compounds read low",0.964
same,normalized growth,"S. cerevisiae deletion strains, locus YLR418C, strain cdc73, active compounds read low",0.872
same,normalized growth,"S. cerevisiae deletion strains, locus YML016C, strain PPZ1, active compounds read low",0.97
same,normalized growth,"S. cerevisiae deletion strains, locus YML032C, strain rad52, active compounds read low",0.925
same,normalized growth,"S. cerevisiae deletion strains, locus YML124C, strain tub3, active compounds read low",0.954
same,normalized growth,"S. cerevisiae deletion strains, locus YMR078C, strain ctf18, active compounds read low",0.931
same,normalized growth,"S. cerevisiae deletion strains, locus YMR223W, strain ubp8, active compounds read low",0.969
same,normalized growth,[13],0.975
same,normalized growth,"S. cerevisiae deletion strains, locus YMR307W, strain GAS1, active compounds read low",0.94
same,normalized growth,"S. cerevisiae deletion strains, locus YNL067W, strain RPL9B, active compounds read low",0.962
same,normalized growth,"S. cerevisiae deletion strains, locus YNL233W, strain BNI4, active compounds read low",0.962
same,normalized growth,"S. cerevisiae deletion strains, locus YNL250W, strain rad50, active compounds read low",0.975
same,normalized growth,"S. cerevisiae deletion strains, locus YNL271C, strain bni1, active compounds read low",0.972
same,normalized growth,"S. cerevisiae deletion strains, locus YNL298W, strain CLA4, active compounds read low",0.976
same,normalized growth,"S. cerevisiae deletion strains, locus YNL307C, strain MCK1, active compounds read low",0.956
same,normalized growth,[14],0.986
same,normalized growth,"S. cerevisiae deletion strains, locus YNR052C, strain pop2, active compounds read low",0.993
same,normalized growth,"S. cerevisiae deletion strains, locus YOL006C, strain TOP1, active compounds read low",0.854
same,normalized growth,"S. cerevisiae deletion strains, locus YOL012C, strain htz1",1.14
same,normalized growth,"S. cerevisiae deletion strains, locus YOL147C, strain pex11, active compounds read low",0.983
same,normalized growth,"S. cerevisiae deletion strains, locus YOR061W, strain CKA2, active compounds read low",0.998
same,normalized growth,"S. cerevisiae deletion strains, locus YOR069W, strain VPS5, active compounds read low",0.974
same,normalized growth,"S. cerevisiae deletion strains, locus YOR136W, strain idh2, active compounds read low",0.985
same,normalized growth,"S. cerevisiae deletion strains, locus YOR144C, strain elg1, active compounds read low",0.962
same,normalized growth,"S. cerevisiae deletion strains, locus YOR184W, strain ser1, active compounds read low",0.922
same,normalized growth,"S. cerevisiae deletion strains, locus YOR316C, strain cot1, active compounds read low",0.964
same,normalized growth,[15],0.979
same,normalized growth,"S. cerevisiae deletion strains, locus YPR119W, strain clb2, active compounds read low",0.964
same,normalized growth,"S. cerevisiae deletion strains, locus YPR141C, strain kar3, active compounds read low",0.946
same,normalized growth,"S. cerevisiae deletion strains, locus YPR163C, strain tif3, active compounds read low",0.986
same,normalized growth,"S. cerevisiae deletion strains, locus YPR167C, strain met16, active compounds read low",0.958
same,normalized growth,"S. cerevisiae deletion strains, strain wtn01, active compounds read low",0.995
same,normalized growth,"S. cerevisiae strains, strain wild type, active compounds read low",0.968
